Reference: article PMC7862700, “An all-to-all approach to the identification of sequence-specific readers for epigenetic DNA modifications on cytosine”

Legend:
Test in all cases: DAPPL (digital affinity profiling via proximity ligation, sequencing); 10 mM Tris-HCl pH 7.5, 50 mM NaCl, 1 mM DTT, 4% glycerol, room temperature, 30 min; GST-TFs on glutathione beads, 16-mer random dsDNA library, 0.1% formaldehyde crosslink after washing; high values mean tight binding
Settings in all cases: protein: recombinant; tags: N-terminal GST; dsDNA, one strand shown
[1] = target: T1, ERF (Homo sapiens, UniProt P50548 1-548)
T1 sequence: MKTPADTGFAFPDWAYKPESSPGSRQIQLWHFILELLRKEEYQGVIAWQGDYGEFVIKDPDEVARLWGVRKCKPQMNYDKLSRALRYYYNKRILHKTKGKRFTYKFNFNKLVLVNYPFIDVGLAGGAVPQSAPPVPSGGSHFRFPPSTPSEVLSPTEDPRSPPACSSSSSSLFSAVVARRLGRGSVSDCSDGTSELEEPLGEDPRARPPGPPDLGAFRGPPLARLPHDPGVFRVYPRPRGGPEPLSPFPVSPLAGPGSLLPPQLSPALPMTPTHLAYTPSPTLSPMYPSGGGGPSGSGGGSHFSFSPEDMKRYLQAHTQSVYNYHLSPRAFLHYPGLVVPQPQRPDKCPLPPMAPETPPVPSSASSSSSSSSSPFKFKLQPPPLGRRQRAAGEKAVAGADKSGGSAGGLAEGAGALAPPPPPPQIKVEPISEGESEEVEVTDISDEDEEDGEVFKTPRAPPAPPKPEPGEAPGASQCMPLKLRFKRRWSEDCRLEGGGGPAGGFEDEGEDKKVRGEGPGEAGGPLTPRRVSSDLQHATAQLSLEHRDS
How it was run: (§1)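 Binding signal is defined as a hexamer's read frequency for one factor over its frequency for the tag-only sample. To obtain reads, GST-fused human transcription factors were expressed in yeast, captured on glutathione beads, barcoded with DNA and pooled with that sample. Pools met 200 nmole of a 16-mer random double-stranded DNA library in Tris/NaCl/DTT/glycerol buffer for 30 min at room temperature before washing, 0.1% formaldehyde crosslinking, proximity ligation (BsaI/T4 ligase, 1 h, 37 °C), PCR and Illumina NextSeq500 sequencing.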

[2] = target: T2, ETV3L (Homo sapiens, UniProt Q6ZN32 1-361)
T2 sequence: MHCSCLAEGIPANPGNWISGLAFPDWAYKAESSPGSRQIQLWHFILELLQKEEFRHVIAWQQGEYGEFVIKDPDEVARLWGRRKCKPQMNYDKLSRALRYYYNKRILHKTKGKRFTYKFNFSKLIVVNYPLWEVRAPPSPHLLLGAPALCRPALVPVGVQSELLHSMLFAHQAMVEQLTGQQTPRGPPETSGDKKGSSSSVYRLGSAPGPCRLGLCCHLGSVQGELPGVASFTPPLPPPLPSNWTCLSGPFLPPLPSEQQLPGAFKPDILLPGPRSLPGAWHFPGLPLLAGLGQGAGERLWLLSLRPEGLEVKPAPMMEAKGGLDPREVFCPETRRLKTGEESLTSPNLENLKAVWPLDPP
How it was run: as §1

[3] = target: T3, ETS2 (Homo sapiens, UniProt P15036 1-469)
T3 sequence: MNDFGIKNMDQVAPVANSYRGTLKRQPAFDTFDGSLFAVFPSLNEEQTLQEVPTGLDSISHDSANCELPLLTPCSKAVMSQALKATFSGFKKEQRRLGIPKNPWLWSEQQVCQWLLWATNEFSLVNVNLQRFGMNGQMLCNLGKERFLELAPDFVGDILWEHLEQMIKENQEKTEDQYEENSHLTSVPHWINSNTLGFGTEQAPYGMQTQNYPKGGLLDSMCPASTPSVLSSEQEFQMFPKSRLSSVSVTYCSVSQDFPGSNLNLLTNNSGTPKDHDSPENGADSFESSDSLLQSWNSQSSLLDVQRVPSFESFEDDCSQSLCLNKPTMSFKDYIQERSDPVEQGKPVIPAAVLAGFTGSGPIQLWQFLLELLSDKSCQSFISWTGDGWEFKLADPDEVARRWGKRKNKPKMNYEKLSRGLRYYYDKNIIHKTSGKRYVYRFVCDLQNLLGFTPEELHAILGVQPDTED
How it was run: as §1

[4] = target: T4, SPDEF (Homo sapiens, UniProt O95238 1-335)
T4 sequence: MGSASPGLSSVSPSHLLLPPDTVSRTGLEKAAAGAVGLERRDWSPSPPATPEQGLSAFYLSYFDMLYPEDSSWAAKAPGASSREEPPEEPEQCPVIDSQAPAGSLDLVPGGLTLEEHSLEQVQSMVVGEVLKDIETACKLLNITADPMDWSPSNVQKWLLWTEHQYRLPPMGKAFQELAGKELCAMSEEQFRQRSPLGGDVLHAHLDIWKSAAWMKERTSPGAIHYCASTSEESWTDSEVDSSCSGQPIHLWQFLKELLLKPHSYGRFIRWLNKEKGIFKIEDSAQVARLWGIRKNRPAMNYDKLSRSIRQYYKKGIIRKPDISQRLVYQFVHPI
How it was run: as §1

[5] = target: T5, ETV7 (Homo sapiens, UniProt Q9Y603 1-341)
T5 sequence: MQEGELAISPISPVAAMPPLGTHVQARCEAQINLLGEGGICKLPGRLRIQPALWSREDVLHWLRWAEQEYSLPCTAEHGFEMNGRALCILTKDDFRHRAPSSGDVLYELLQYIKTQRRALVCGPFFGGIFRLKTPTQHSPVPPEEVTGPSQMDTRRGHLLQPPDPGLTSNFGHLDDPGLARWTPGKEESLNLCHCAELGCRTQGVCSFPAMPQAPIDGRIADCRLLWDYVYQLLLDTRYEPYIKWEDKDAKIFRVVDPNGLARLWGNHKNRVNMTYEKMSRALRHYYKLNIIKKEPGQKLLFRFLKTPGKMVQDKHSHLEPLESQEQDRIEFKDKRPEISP
How it was run: as §1

[6] = target: T6, ELF5 (Homo sapiens, UniProt Q9UKW6-2 1-255)
T6 sequence: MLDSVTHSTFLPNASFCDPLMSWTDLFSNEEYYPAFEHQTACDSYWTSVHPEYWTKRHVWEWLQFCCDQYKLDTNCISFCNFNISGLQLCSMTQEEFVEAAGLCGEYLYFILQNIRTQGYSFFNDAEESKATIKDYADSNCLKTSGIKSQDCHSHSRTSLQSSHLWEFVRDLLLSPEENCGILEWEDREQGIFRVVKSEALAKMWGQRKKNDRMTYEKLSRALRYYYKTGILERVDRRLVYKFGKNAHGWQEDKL
How it was run: as §1

[7] = target: T7, ETV3 (Homo sapiens, UniProt P41162-2 1-143)
T7 sequence: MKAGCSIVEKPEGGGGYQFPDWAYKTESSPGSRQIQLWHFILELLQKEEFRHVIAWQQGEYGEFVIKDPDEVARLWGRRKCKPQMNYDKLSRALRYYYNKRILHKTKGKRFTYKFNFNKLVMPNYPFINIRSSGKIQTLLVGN
How it was run: as §1

[8] = target: ETV6 (Homo sapiens, UniProt P41212 1-452)
ETV6, sequence (P41212 whole entry): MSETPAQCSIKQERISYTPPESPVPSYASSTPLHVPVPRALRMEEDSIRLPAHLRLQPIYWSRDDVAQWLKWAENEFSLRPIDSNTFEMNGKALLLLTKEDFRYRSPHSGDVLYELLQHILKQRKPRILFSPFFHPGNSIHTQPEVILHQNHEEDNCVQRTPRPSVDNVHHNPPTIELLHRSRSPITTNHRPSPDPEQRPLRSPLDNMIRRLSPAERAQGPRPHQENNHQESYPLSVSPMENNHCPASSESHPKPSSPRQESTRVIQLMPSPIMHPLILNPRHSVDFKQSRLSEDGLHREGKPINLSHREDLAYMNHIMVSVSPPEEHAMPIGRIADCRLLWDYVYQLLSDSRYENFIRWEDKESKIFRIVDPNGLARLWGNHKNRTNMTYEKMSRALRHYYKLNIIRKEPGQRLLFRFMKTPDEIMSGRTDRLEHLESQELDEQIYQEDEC
How it was run: as §1

Row | Sequence | binding signal [1] | binding signal [2] | binding signal [3] | binding signal [4] | binding signal [5] | binding signal [6] | binding signal [7] | binding signal [8]
1 | GATGTT | 1.24 fold enrichment (6-mer frequency, TF over GST control) | 1.31 fold enrichment (6-mer frequency, TF over GST control) | 1.24 fold enrichment (6-mer frequency, TF over GST control) | 1.51 fold enrichment (6-mer frequency, TF over GST control) | 1.21 fold enrichment (6-mer frequency, TF over GST control) | 1.32 fold enrichment (6-mer frequency, TF over GST control) | 1.34 fold enrichment (6-mer frequency, TF over GST control) | 1.3 fold enrichment (6-mer frequency, TF over GST control)
2 | AATGTT | 1.61 fold enrichment (6-mer frequency, TF over GST control) | 1.56 fold enrichment (6-mer frequency, TF over GST control) | 1.56 fold enrichment (6-mer frequency, TF over GST control) | 1.44 fold enrichment (6-mer frequency, TF over GST control) | 1.68 fold enrichment (6-mer frequency, TF over GST control) | 1.62 fold enrichment (6-mer frequency, TF over GST control) | 1.61 fold enrichment (6-mer frequency, TF over GST control) | 1.63 fold enrichment (6-mer frequency, TF over GST control)
3 | TCCGCA | 1.95 fold enrichment (6-mer frequency, TF over GST control) | 2.08 fold enrichment (6-mer frequency, TF over GST control) | 2.26 fold enrichment (6-mer frequency, TF over GST control) | 2.24 fold enrichment (6-mer frequency, TF over GST control) | 1.98 fold enrichment (6-mer frequency, TF over GST control) | 2.61 fold enrichment (6-mer frequency, TF over GST control) | 2.27 fold enrichment (6-mer frequency, TF over GST control) | 2.18 fold enrichment (6-mer frequency, TF over GST control)
4 | CATTTG | 1.4 fold enrichment (6-mer frequency, TF over GST control) | 1.25 fold enrichment (6-mer frequency, TF over GST control) | 1.31 fold enrichment (6-mer frequency, TF over GST control) | 1.25 fold enrichment (6-mer frequency, TF over GST control) | 1.3 fold enrichment (6-mer frequency, TF over GST control) | 1.18 fold enrichment (6-mer frequency, TF over GST control) | 1.25 fold enrichment (6-mer frequency, TF over GST control) | 1.21 fold enrichment (6-mer frequency, TF over GST control)
5 | TTTCTC | 1.58 fold enrichment (6-mer frequency, TF over GST control) | 1.68 fold enrichment (6-mer frequency, TF over GST control) | 1.77 fold enrichment (6-mer frequency, TF over GST control) | 1.49 fold enrichment (6-mer frequency, TF over GST control) | 1.57 fold enrichment (6-mer frequency, TF over GST control) | 1.56 fold enrichment (6-mer frequency, TF over GST control) | 1.62 fold enrichment (6-mer frequency, TF over GST control) | 1.65 fold enrichment (6-mer frequency, TF over GST control)
6 | GATTAT | 1.06 fold enrichment (6-mer frequency, TF over GST control) | 1.11 fold enrichment (6-mer frequency, TF over GST control) | 1.04 fold enrichment (6-mer frequency, TF over GST control) | 1.1 fold enrichment (6-mer frequency, TF over GST control) | 1.18 fold enrichment (6-mer frequency, TF over GST control) | 1.04 fold enrichment (6-mer frequency, TF over GST control) | 1.04 fold enrichment (6-mer frequency, TF over GST control) | 1.12 fold enrichment (6-mer frequency, TF over GST control)
7 | GTATCT | 1.16 fold enrichment (6-mer frequency, TF over GST control) | 1.16 fold enrichment (6-mer frequency, TF over GST control) | 1.05 fold enrichment (6-mer frequency, TF over GST control) | 1.14 fold enrichment (6-mer frequency, TF over GST control) | 1.14 fold enrichment (6-mer frequency, TF over GST control) | 1.18 fold enrichment (6-mer frequency, TF over GST control) | 1.13 fold enrichment (6-mer frequency, TF over GST control) | 1.19 fold enrichment (6-mer frequency, TF over GST control)
8 | CTCAAG | 1.27 fold enrichment (6-mer frequency, TF over GST control) | 1.1 fold enrichment (6-mer frequency, TF over GST control) | 1.22 fold enrichment (6-mer frequency, TF over GST control) | 1.14 fold enrichment (6-mer frequency, TF over GST control) | 1.24 fold enrichment (6-mer frequency, TF over GST control) | 1.1 fold enrichment (6-mer frequency, TF over GST control) | 1.24 fold enrichment (6-mer frequency, TF over GST control) | 1.22 fold enrichment (6-mer frequency, TF over GST control)
9 | TTAACA | 1.19 fold enrichment (6-mer frequency, TF over GST control) | 1.2 fold enrichment (6-mer frequency, TF over GST control) | 1.19 fold enrichment (6-mer frequency, TF over GST control) | 1.21 fold enrichment (6-mer frequency, TF over GST control) | 1.18 fold enrichment (6-mer frequency, TF over GST control) | 1.14 fold enrichment (6-mer frequency, TF over GST control) | 1.19 fold enrichment (6-mer frequency, TF over GST control) | 1.11 fold enrichment (6-mer frequency, TF over GST control)
